The whole screen tested about 310,000 compounds, of which about 11,000 (3.5%) were called active. Inconclusive results (about 8%) are left out. The sample as a whole holds a higher share of actives than the screen did. Unmarked numbers belong to inactive results. Calls follow the shape of the dose curve; as a rule, active = well fitted inhibition curve with a large enough effect; inconclusive = small, poorly fitted or top-dose-only effect, or effect the other way; inactive = flat fitted curve, though single readings scatter.
% is scaled to controls: 0 for no effect and ±100 for the full control effect; potency is read from the fitted curve at half-maximal effect.

The nature of this experiment: VP16 counterscreen qHTS for inhibitors of ROR gamma transcriptional activity.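 Also: Gal4-VP16 expression switched on by copper sulfate through the metallothionein promoter; nearly all actives have a fitted effect of over 50% in size.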 Conditions: Drosophila S2 Gal4-VP16 UAS-luciferase, luminescence, 20 h; series mostly up to 53.6 µM; activity, negative = inhibition: at the top concentration. From the text:
NIH Molecular Libraries Probe Production Network [MLPCN]
NIH Chemical Genomics Center [NCGC]
Assay Provider: Dan Littman, New York University
The retinoic acid-related orphan receptor (ROR) gamma is a transcription factor that has a central role in the differentiation of Th17 cells, a subset of T helper cells that secrete the inflammatory cytokines IL-17, IL-17F, and IL-22. Th17 cells have been implicated in graft versus host disease, autoimmune disease and asthma. ROR gamma is induced in naive T helper cells in the presence of TGF-beta combined with IL-6, IL-21, or IL-23, and thereafter directs the expression of the Th17 lineage cytokines. To identify nonspecific inhibitors, a Drosophila Schneider cell line was stably transfected with two vectors: a gene expressing a fusion of the Gal4 DNA binding domain and VP16 transactivation domain under the control of the metallothionine promoter and a Photinus luciferase reporter regulated by the Gal4 binding site enhancer, UAS. […] Small molecule inhibitors that inhibit components common to the RORgt and VP16 assays, such as the Gal4 DNA binding domain or the UAS luciferase reporter, will be active in both assays and thus scored as nonspecific.
For screening, 600 cells in 4 uL/well were dispensed into white solid 1536-well plates (Grenier) using a solenoid-based dispenser. Following transfer of 23 nL compound or DMSO vehicle by a pin tool, the plates were incubated 1 hr at ambient temperature, and 1 uL/well copper sulfate (700 uM final concentration) was added. The plates were centrifuged 15 s at 1000 RPM and incubated 20 hr at ambient temperature. After addition of 1.5 uL Photinus luciferase detection reagent, the plates were incubated 10 min at ambient temperature and then read by a ViewLux (Perkin Elmer) to detect luminescence.
Background: The purpose of a counterscreen is to sort out artefacts and off-target activity.
Turning to `COc1cccc(NC(=O)CC2C(=O)NCCN2C(=S)Nc2ccc(F)cc2)c1` (stereo not drawn), the “activity, negative = inhibition” value is 1.84%.

For the compound `O=C(N/N=C/c1ccc(OC(=O)c2ccccc2Cl)cc1)c1ccc(O)cc1`, the “activity, negative = inhibition” value is 0.0845%.

As to `COC(=O)C1CCN(C(=O)c2ccc3oc(Cc4ccc(Cl)cc4)nc3c2)CC1`, the “activity, negative = inhibition” value is 6.36%.

For `COc1ccc(C(=O)NC(=S)Nc2ccc(Cl)cn2)cc1OC`, the Potency was 12.6 µM (active).

Turning to `Cc1ncoc1C(=O)N1CCCC(C(=O)c2ccc3c4c(cccc24)CC3)C1` (stereo not drawn), the “activity, negative = inhibition” value was 1.3%.

For the compound `COc1ccc(CNc2cc(C)cc(C)c2)cc1OC`, the “activity, negative = inhibition” value was 4.88%.

Consider `CC(C)[C@H](NC(=O)N1CCn2c1nc1ccccc12)C(=O)NCCc1ccccc1`, for which the “activity, negative = inhibition” value was 0%.

For `Cc1ccc(-c2cc(C(=O)NN)n[nH]2)o1`, the “activity, negative = inhibition” value is -7.13%.

Consider `O=C(CCl)NNc1nc(-c2ccccc2)c2cc(Cl)ccc2n1`, for which the Potency is 17.8 µM (active).

Turning to `CCn1c(C(C)NC(=O)c2ccc(C)cc2)n[nH]c1=S` (stereo not drawn), the “activity, negative = inhibition” value is 0.348%.

Turning to `CC(C)n1c(-c2ccncc2)n[nH]c1=S`, the “activity, negative = inhibition” value was 4.59%.

As to `S=c1[nH]nc(-c2ccco2)n1/N=C/c1ccccc1`, the “activity, negative = inhibition” value is 0.747%.

In the case of `CC1CC(=S)Nc2ccccc2N1Cc1ccccc1` (stereo not drawn), the Potency was 3.16 µM (active).

For the compound `CCNC(=S)N(CCN(CC)CC)Cc1cc2cc3c(cc2[nH]c1=O)OCCO3`, the “activity, negative = inhibition” value is 6.76%.

With `CCc1ccccc1NC(=O)c1ccc2snnc2c1`, the “activity, negative = inhibition” value is 1.19%.

For the compound `CSCCC(NC(=O)c1cc([N+](=O)[O-])cc([N+](=O)[O-])c1)c1nc2ccccc2[nH]1` (stereo not drawn), the Potency was 25.1 µM (active).

In the case of `Cc1c(Cl)cccc1NC(=O)NCCCN1CCCC1=O`, the “activity, negative = inhibition” value was -0.757%.

On to `Cc1ccc(NC(=O)C2CCN(S(=O)(=O)c3ccc4c(c3)NC(=O)CO4)CC2)cc1C`, for which the “activity, negative = inhibition” value was -5.61%.

For `COc1cc(/C=N/NC(=O)c2ccoc2C)ccc1OCCN1CCCCC1`, the “activity, negative = inhibition” value is -3.7%.

Consider `Cc1cc(-n2nc(C)cc2C)n2nc(C)c(-c3ccccc3)c2n1`, for which the “activity, negative = inhibition” value is 7.94%.

`CC(C)(O)C#Cc1ccc(CN2CCC(CO)(CCc3ccccc3)CC2)cc1`: the “activity, negative = inhibition” value is -11%.

On to `COc1cc(/C=C2\SC(=S)N(Nc3ncc(C(F)(F)F)cc3Cl)C2=O)cc(OC)c1OC`, for which the “activity, negative = inhibition” value is -11.4%.

For the compound `COC(=O)c1ccc(Nc2ncnc3sccc23)cc1`, the “activity, negative = inhibition” value is 3.15%.

On to `COc1cccc(CNC(=O)CCC2CCCN(C(=O)c3ccc(F)c(Cl)c3)C2)c1` (stereo not drawn), for which the “activity, negative = inhibition” value is 0.579%.

As to `Cc1ccccc1NC(=O)Nc1ccccc1N1CCCCC1`, the “activity, negative = inhibition” value was 0.145%.

`CCOc1ccccc1N1C(=O)CC(Sc2nccc(C)n2)C1=O` (stereo not drawn): the Potency was 17.8 µM (active).

As for `CN(C)S(=O)(=O)c1ccc(NC(=O)COC(=O)Cn2[nH]c(=O)c3ccccc3c2=O)cc1`, the “activity, negative = inhibition” value is -2.41%.

Regarding `O=C(O)CCn1c(O)c(C=C2N=c3ccccc3=N2)sc1=S`, the Potency was 3.55 µM (active).

For the compound `C(=N\Nc1ccc2ccccc2n1)/c1ccc2c(c1)OCO2`, the Potency was 14.1 µM (active).

Consider `CC(=O)c1sc(NC(=O)c2ccc(C)cc2)nc1C`, for which the “activity, negative = inhibition” value was -5.98%.

Turning to `CCCn1c(CCNc2nc(-c3ccc(OC)cc3)cs2)nc2ccccc21`, the “activity, negative = inhibition” value is -4.87%.

Take `O=C(CCS(=O)(=O)c1ccccc1)NC1CCCC1`: the “activity, negative = inhibition” value was -6.21%.

Regarding `CCOC(=O)N1CCN(C(=O)C2CCN(c3ncnc4c3sc3cccc(F)c34)CC2)CC1`, the “activity, negative = inhibition” value is -1.75%.

As for `Cc1cccc(NC(=O)NC(=S)NC(=O)c2ccccc2)c1`, the Potency is 5.01 µM (active).

With `Cc1cc(N2CCN(C)CC2)nc2ccc(NC(=S)N3CCOCC3)cc12`, the “activity, negative = inhibition” value was -2.43%.

With `Cc1nc2ccccc2c(=O)n1Cc1ccc([N+](=O)[O-])cc1`, the “activity, negative = inhibition” value was -12.2%.

Consider `O=C1Nc2ccccc2/C1=C/c1ccnc2ccccc12`, for which the “activity, negative = inhibition” value was 16.7%.

As to `COc1ccc(CCn2ccc(O)c(Cc3ccc(Cl)cc3Cl)c2=O)cc1OC`, the activity, negative = inhibition is 7.07% [at 10 µM].

`S=c1[nH]nc(-c2ccncc2)n1/N=C/c1ccccc1Cl`: the “activity, negative = inhibition” value was 2.33%.

For the compound `CCOC(=O)Cc1csc(NC(=O)CN(C)S(=O)(=O)c2ccc3c(c2)CCC(=O)N3)n1`, the Potency is 11.2 µM (active).

`Fc1ccccc1Cn1cnc(NC(=S)NCCc2ccccc2)n1`: the “activity, negative = inhibition” value was 0.0945%.

As for `CCOC(=O)C1(O)CC(C)=NN1C(=O)c1cccc(Br)c1` (stereo not drawn), the “activity, negative = inhibition” value is 5.42%.

For `O=C(O)CCC(=O)NCc1ccc2[nH]c3c(c2c1)CCCC3`, the “activity, negative = inhibition” value is 0.514%.

In the case of `CC(C)c1cc(C(=O)N/N=C/C(Br)=C/c2ccccc2)n[nH]1`, the “activity, negative = inhibition” value is -5.48%.

Take `CCOC(=O)Cc1csc(NC(=O)CSc2nc(C)cc(=O)[nH]2)n1`: the “activity, negative = inhibition” value was 6.99%.

Consider `CN(C(=O)COC(=O)c1nc(Cl)ccc1Cl)C1CCS(=O)(=O)C1` (stereo not drawn), for which the “activity, negative = inhibition” value was 0.781%.

For `COCc1cc(C)n(CC(=O)NCC2CCCO2)c(=O)c1C#N` (stereo not drawn), the “activity, negative = inhibition” value was -3.55%.

As for `FC(F)(F)C1CCCN(c2nsc3ccccc23)C1` (stereo not drawn), the Potency is 28.2 µM (active).

Turning to `Cc1nc2ccccc2c(C)c1C(=O)c1ccc(F)cc1`, the “activity, negative = inhibition” value is 10.9%.

Regarding `COc1ccc(C(=O)NC(=S)NNC(=O)CCc2ccccc2)cc1`, the Potency was 15.8 µM (active).

Regarding `CC(C)c1nc2ccc(C(=O)O)cc2[nH]1`, the Potency was 20 µM (active).

In the case of `CCc1ccc(/C=C2\SC(N3CCOCC3)=NC2=O)cc1`, the “activity, negative = inhibition” value is -8.68%.

For the compound `Brc1cc(/C=N/n2cnnc2)oc1Br`, the “activity, negative = inhibition” value was -2.44%.

For the origin of these results see PubChem BioAssay AID2546 (National Center for Advancing Translational Sciences (NCATS), 2010).
